Screening data (PubChem BioAssay)
Hits are enriched below; roughly 28% of the tested compounds scored in any of these assays.
CYP2C19 inhib: inhibitors of human CYP2C19; CYP2C19 Supersomes, luciferin-H EGE luminescence, 30 min; inhibition, % at 5 µM; AID 778; 21% of 96,000 active;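 active = CYP2C19 inhibition above a set limit at 5 µM in the primary screen, cut at about 50% in these data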;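 note: plate controls were negative control wells for no effect and 2.5 mM tranylcypromine positive control for full effect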
CYP2C9 activ: increases human cytochrome P450 2C9 activity; recombinant CYP2C9, luciferin-H conversion, luminescence; active compounds read high; factor 1 = untreated enzyme, 0 = blocked; activation factor at 5 µM; 1.4% of 96,000 active; AID 1024;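 active = activation factor of 2 or more for CYP2C9 at a 5 µM dose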;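 note: 0 = sulfaphenazole-blocked wells and 1 = vehicle-only wells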
CYP2C19 activ: activators of human cytochrome P450 2C19 | P33261 | recombinant CYP2C19, luciferin-H EGE luminescence; active compounds read high; 0 = fully inhibited enzyme, 1 = untreated enzyme | activation factor at 5 µM | 96,000 tested, under 10 active | AID 1025;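 active = activation factor of at least 2 at 5 µM in the primary screen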;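 note: 0 = wells with 2.5 mM tranylcypromine and 1 = vehicle-only wells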
PTK2B oligo ant: blocks oligomerization of human Pyk2 in cells | Q14289 | Q293 cells, Pyk2 FERM NanoBiT luminescence; active compounds read low | z-score (the deposit names both 25 µM and 10 µM) | 0.83% of 99,000 active;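 active = Z-score of -3 or lower, scaled per plate to the spread of control and sample wells; inactive = z-score above -3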;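 note: negative z-score means lost luminescence so less FERM oligomerization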
Target sequence (Q14289 whole entry, looked up): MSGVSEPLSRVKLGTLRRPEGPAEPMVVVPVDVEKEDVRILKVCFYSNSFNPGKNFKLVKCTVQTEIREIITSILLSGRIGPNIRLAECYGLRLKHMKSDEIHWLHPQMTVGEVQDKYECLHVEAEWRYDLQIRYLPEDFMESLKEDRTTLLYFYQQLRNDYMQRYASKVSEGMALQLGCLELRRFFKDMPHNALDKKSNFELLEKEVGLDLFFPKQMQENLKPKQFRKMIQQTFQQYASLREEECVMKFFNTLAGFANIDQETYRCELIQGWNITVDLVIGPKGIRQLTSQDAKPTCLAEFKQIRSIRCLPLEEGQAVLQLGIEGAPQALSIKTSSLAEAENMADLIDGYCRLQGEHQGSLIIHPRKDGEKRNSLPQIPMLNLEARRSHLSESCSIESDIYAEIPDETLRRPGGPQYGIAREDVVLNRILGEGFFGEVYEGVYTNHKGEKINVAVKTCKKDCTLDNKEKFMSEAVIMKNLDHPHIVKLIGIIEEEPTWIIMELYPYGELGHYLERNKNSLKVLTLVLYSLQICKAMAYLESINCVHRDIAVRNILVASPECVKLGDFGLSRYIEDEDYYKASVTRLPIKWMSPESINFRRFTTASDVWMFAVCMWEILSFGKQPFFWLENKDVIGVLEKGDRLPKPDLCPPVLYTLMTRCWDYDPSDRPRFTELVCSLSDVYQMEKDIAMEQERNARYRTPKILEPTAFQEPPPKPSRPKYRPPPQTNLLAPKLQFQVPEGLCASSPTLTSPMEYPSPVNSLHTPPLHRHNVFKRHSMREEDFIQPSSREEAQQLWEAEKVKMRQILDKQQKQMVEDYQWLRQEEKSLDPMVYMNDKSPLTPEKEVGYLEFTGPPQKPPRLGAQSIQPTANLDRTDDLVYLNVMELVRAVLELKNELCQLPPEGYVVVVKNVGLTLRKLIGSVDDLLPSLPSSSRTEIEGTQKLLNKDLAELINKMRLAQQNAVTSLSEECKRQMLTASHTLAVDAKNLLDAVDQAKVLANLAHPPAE
CYP2C9 inh: human CYP2C9 inhibition | CYP2C9 Supersomes, luciferin-H conversion, luminescence | AID 777 | 20% of 96,000 active | inhibition, % at 5 µM;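 active = blocking of liver enzyme CYP2C9 beyond about 50% at 5 µM, limit read from the data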
Numbers without * were called inactive; nt = not tested or not shown.

SMILES	CYP2C19 inhib	CYP2C9 activ	CYP2C19 activ	PTK2B oligo ant	CYP2C9 inh
COc1ccc(NC(=O)CCCNS(=O)(=O)c2cccs2)cc1	72*	0.5	0.3	1.1	50
Cc1cccc(C)c1NC(=S)NNc1ncc(C(F)(F)F)cc1Cl	75*	0.9	0.2	0.59	13
COc1ccc([N+](=O)[O-])cc1COc1cc(C)cc2oc(=O)cc(-c3ccccc3)c12	75*	0.1	0.3	0.34	92*
Cc1occc1C(=O)Nc1cccc(C(=O)O)c1	71*	0.6	0.3	-0.13	41
N#CCCC12CCCCC1=Nc1ccccc12 (stereo not drawn)	5	0.9	0.9	0.72	8
Cc1onc(-c2ccccc2Cl)c1C(=O)NCc1ccc(S(N)(=O)=O)cc1	12	0.6	0.9	0.24	45
CC(=O)Cc1nsc(NC(=O)c2c(-c3ccccc3Cl)noc2C)n1	1	0.2	1	-0.18	75*
Cn1c(=O)c2c(nc(SCC(=O)N3CCc4ccccc43)n2Cc2ccccc2)n(C)c1=O	4	1	1	nt	2
Cc1ccc(-c2noc(CCC(=O)NCCCN3CCN(c4cccc(Cl)c4)CC3)n2)cc1	38	0.3	0.6	2.1	74*
O=C(c1cnccn1)N1CCN(S(=O)(=O)c2ccc3ccccc3c2)CC1	95*	0.8	0.1	1.2	17
CN(C)Cc1nc2c(c(=O)[nH]1)C1(CCCCC1)Cc1ccccc1-2	18	0.8	0.8	-1.2	15
Cn1cc(CNC(=O)C23CC4CC(CC(C4)C2)C3)cn1	nt	nt	nt	-0.4	nt
CC(C)OC(=O)CCCCCN1C(=O)CSC1=S	99*	0.1	0	2.2	91*
CCOC(=O)Cc1csc(SCC(=O)Nc2cc(Cl)ccc2Oc2ccccc2)n1	91*	0.1	0.1	-0.14	94*
CC(C)NC(=O)c1cc(-c2ccco2)nn1-c1ccc(Cl)cc1	8	0.7	0.9	0.31	34
Cc1ccc(S(=O)(=O)N(C)/C(=N/S(=O)(=O)c2ccccc2)c2ccccc2)cc1	38	0.6	0.6	-0.37	40
COC(=O)C1C2CCC(C2)C1C(=O)OCC(=O)c1ccc(C)cc1 (stereo not drawn)	20	0.9	0.8	0.82	10
CCCC(=O)Nc1cccc(NC(=O)c2ccc3c(c2)OCCO3)c1	59*	0.6	0.4	-0.36	36
CCn1c(SCC(=O)N/N=C/C(C)=C/c2ccco2)nnc1-c1ccccc1	85*	0.5	0.2	0.5	47
CC(=O)Nc1ccc(S(=O)(=O)Nc2ccc(S(=O)(=O)N3CCCCCC3)cc2)cc1	14	0.2	0.9	-0.62	82*
C/C(=N\NC(=O)c1csc(C)c1C)c1ccc(Cl)s1	4	1.1	1	0.03	-10
O=C(CSc1ccc2c(c1)OCCO2)NCCc1ccc(Cl)cc1Cl	nt	nt	nt	-0.89	nt
CCOC(=O)C1CCN(Cc2cnc(Oc3ccc(N)cc3)s2)CC1	45	0.4	0.6	-0.02	62*
Cc1ccc(NC(=S)NC(=O)c2c(-c3ccccc3Cl)noc2C)cc1	35	0.7	0.7	0.06	29
CCN(C(=O)c1cc2cccc(OC)c2oc1=O)c1ccccc1	40	1.2	0.6	0.2	-20
SMILES	CYP2C19 inhib	CYP2C9 activ	CYP2C19 activ	PTK2B oligo ant	CYP2C9 inh
CC(Sc1nc2ccccc2[nH]1)C(=O)O (stereo not drawn)	-6	1	1.1	0.78	-4
Cc1ccc(C(=O)NNC(=O)c2ccc(SCC3CCCO3)c([N+](=O)[O-])c2)cc1 (stereo not drawn)	-6	0.5	1.1	0.22	47
CCOC(=O)N1CCC(N2Cc3cccc(C(=O)Nc4ccc(OC)c(OC)c4)c3C2=O)CC1	70*	0.1	0.3	nt	95*
Cc1ccc(C(c2nnnn2C2CCCCC2)N2CCN3CCCC3C2)cc1 (stereo not drawn)	2	1.2	1	1.3	-23
CCCCOc1ccc(-c2nnn(CCC(=O)N3CCOCC3)n2)cc1	26	0.9	0.7	0.06	9
CCOC(=O)c1[nH]c(C)c(C(=O)N2CCN(c3ccc(F)cc3)CC2)c1C	79*	0.2	0.2	0.09	77*
CCOc1nnnc2c1sc1nc(N3CCOCC3)c3c(c12)CCCC3	94*	0	0.1	0.33	98*
CC1(N2CCOCC2)CC2(O)C(=[N+]1[O-])CCc1c2no[n+]1[O-] (stereo not drawn)	0	1	1	0.29	0
COc1ccc(S(=O)(=O)N2CC(O)CC2C(=O)OCC(=O)Nc2ccc(Cl)cn2)cc1 (stereo not drawn)	74*	1.1	0.3	2.4	-7
